Screening data deposited in PubChem BioAssay by several laboratories.
The list is not random: actives were taken first. Their share in the collection is about 4.5%.
EBNA-1 inh = blocks EBNA-1 binding to DNA. EBNA-1 DNA binding, fluorescence polarization. hit rate 0.34% among 300,000. AID 1950. inhibition, % at 14.8 µM; in the data active = inhibition above about 28%
TPT1 inhibitor = blocks Candida albicans tRNA 2'-phosphotransferase; recombinant caTPT1, FP RNA substrate dephosphorylation; inhibition, % at 5 µM; AID 1962; hit rate 0.81% among 300,000;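 active = inhibition above the mean of all tested compounds plus 3 SD, set per screening campaign, cut at about 24% in these data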;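 also: plate controls were DMSO alone for no effect and ferristatin control at 100 nM for full effect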
GRIN3A LBD mod = modulates the human NR3A ligand-binding domain | NR3A LBD differential scanning fluorimetry, Tm shift; 0% = protein alone, 100% = glycine-bound protein | Tm shift relative to glycine control, % at 25 µM | hit rate 2.5% among 340,000 | AID 1259313;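 active = melting temperature shift of at least 10% of the positive control shift, at one fixed dose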
Rpn11 inh = blocks the human proteasome subunit Rpn11 | human 26S proteasome, Ub4-pepOG fluorescence polarization; 20S core pre-blocked with epoxomicin | inhibition, % at 20 µM | hit rate 0.59% among 360,000;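 active = inhibition at 20 µM, scaled to each plate's controls, above about 33%, limit read from the data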
ZTA DNA inh = counter-screen for EBNA-1 inhibitors: inhibitors of Epstein-Barr virus ZTA | P03206 | ZTA-DNA binding, fluorescence polarization | inhibition, % at 11 µM | hit rate 0.15% among 320,000 | AID 2234; in the data active = inhibition above about 33%
Target sequence (P03206 whole entry, looked up): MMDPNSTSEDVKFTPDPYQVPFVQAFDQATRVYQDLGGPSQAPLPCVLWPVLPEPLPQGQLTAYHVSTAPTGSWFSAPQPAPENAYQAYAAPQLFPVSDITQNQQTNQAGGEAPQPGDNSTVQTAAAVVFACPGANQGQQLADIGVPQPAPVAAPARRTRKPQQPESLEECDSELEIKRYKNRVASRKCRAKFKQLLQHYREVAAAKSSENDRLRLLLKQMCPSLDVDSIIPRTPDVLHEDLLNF
dFosB act = mouse delta FosB homodimer activation. P13346. activation, % at 25 µM. AID 493131. purified delta FosB, TAMRA-CDK5 oligo fluorescence polarization; percent of positive-control signal above neutral wells. hit rate 0.99% among 340,000;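 active = mean activation above about 17%, with every replicate also reaching it, limit read from the data, passing the limit was not always enough; inconclusive = only one of the two conditions met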
Target sequence (P13346 whole entry, looked up): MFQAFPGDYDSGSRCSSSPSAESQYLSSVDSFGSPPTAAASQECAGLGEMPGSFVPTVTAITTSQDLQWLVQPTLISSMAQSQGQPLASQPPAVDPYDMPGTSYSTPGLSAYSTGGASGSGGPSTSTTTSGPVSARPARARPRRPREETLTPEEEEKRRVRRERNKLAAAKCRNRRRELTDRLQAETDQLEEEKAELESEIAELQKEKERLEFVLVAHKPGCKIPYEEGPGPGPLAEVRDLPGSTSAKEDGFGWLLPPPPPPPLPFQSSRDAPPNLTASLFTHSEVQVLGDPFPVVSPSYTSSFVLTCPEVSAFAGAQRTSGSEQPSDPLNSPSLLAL
Numbers without * were called inactive; ? = inconclusive; . = no result shown; ! = not active in a repeat.

SMILES | EBNA-1 inh | TPT1 inhibitor | GRIN3A LBD mod | Rpn11 inh | ZTA DNA inh | dFosB act
CCc1nn(CC(=O)NCCCN(CC)Cc2ccccc2)c(=O)c2cc3sccc3n12 | 1 | 5 | 0 | -9 | 0 | -3
Cc1nc2nc(NC(=O)c3ccco3)[nH]n2c(=O)c1C | -3 | -4 | 5 | -4 | -3 | 2
CCNC(=O)Nc1ccc(-n2nc(C)c(C(=O)OCC)c2C)nc1 | -1 | 0 | -4 | -5 | -14 | -5
Brc1ccc(Nc2nc(-c3cccnc3)cs2)cc1 | 1 | -2 | 21* | 8 | 12 | -10
COc1ccc(Cl)cc1NS(=O)(=O)c1c(C)[nH]c(C)c1C(=O)N1CCCCC1 | 8 | -2 | 1 | -7 | -4 | -10
O=C(Cc1ccccc1)Nc1ccccc1Sc1ccccc1 | -5 | 1 | 6 | -3 | -12 | 1
CCC(C)C(NC(C)=O)C(=O)NC(=O)NC(c1ccccc1)c1ccccc1 (stereo unspecified) | -14 | 1 | -2 | -2 | 2 | -13
O=C(Nc1ccc(OC(F)(F)F)cc1)c1cc(S(=O)(=O)N2CCCCC2)ccc1N1CCOCC1 | . | . | . | 0 | . | .
CC(=O)NC(c1cccs1)c1cc([N+](=O)[O-])c2cccnc2c1O (stereo unspecified) | -6 | 4 | -7 | 40* | -1 | -9
CCc1ccc(/C=C2\Oc3cc(OS(C)(=O)=O)ccc3C2=O)cc1 | -13 | 3 | -12 | 7 | 14 | -24
O=C(c1ccc(C#CC2(O)CCCCC2)cc1)N1CCN(C(c2ccccc2)c2ccccc2)CC1 | -9 | -6 | 12* | 4 | 2 | 2
COC(=O)c1ccc(C)c(NC(=O)CCSc2ccccc2)c1 | -2 | -4 | 1 | -7 | -22 | -3
CN1CCN(S(=O)(=O)c2ccc(Cl)cc2)CC1 | -10 | 0 | 14*! | -4 | 2 | -2
CCOc1ccc(NC(=O)COC(=O)CCCc2c[nH]c3ccccc23)cc1 | -2 | -3 | 28* | 8 | -12 | -4
Cn1cccc1CNC(=S)Nc1ccccc1F | -9 | 0 | 0 | -4 | -7 | -5
CN(C)CCC(c1ccc(Cl)cc1)c1ccccn1 (stereo unspecified) | 4 | 1 | 16*! | -1 | -3 | 3
O=C(COc1ccc2ccccc2c1)NCC1CCCO1 (stereo unspecified) | 6 | 3 | -3 | -1 | 6 | 0
COC(=O)c1cn[nH]c1NC(=S)Nc1ccc(C)cc1Cl | -7 | -1 | 30* | 3 | -8 | -11
Cc1c(C(=O)Nc2cccnc2)oc2ccc(Br)cc12 | -11 | 0 | 3 | 7 | 1 | -8
O=c1cc(-c2ccccc2)nc2c(Cl)cc(Cl)cn12 | . | . | . | -1 | . | .
Cc1ccc(-n2nc3ccc(NC(=O)c4ccc5c(c4)OCO5)cc3n2)cc1 | -5 | -1 | 13* | 9 | 4 | 7
CC(C)Oc1ccc(C(=O)NC2(C(F)(F)F)NC(=O)N(CCCc3ccccc3)C2=O)cc1 (stereo unspecified) | -4 | 4 | 14* | 8 | -5 | -6
CCN(CC(=O)Nc1c(F)cccc1F)C(=O)CCCNC(=O)c1ccc(Cl)cc1 | -7 | 1 | 2 | 4 | -8 | -5
Cc1cc(N2CCCCC2)n2ncc(-c3ccccc3)c2n1 | -1 | 0 | 4 | 1 | 1 | -4
CC(=O)Nc1ccc(C(=O)NNC(=O)c2ccc(Cl)cc2)cc1 | -5 | -1 | 1 | -5 | -4 | 7
SMILES | EBNA-1 inh | TPT1 inhibitor | GRIN3A LBD mod | Rpn11 inh | ZTA DNA inh | dFosB act
COc1ccc(-n2c(N)c(C(=O)NCC3CCCO3)c3nc4ccccc4nc32)c(OC)c1 (stereo unspecified) | 3 | 0 | -17 | 1 | 3 | -7
CN(C)CCCN(C(=O)c1ccc(C(=O)c2ccccc2)cc1)c1nc2cc3c(cc2s1)OCO3 | -2 | -4 | 1 | -2 | -16 | 25*
N#Cc1cccc(NC(=O)c2ccc(S(=O)(=O)N3CCOCC3)cc2)c1 | . | . | 16* | -5 | 18 | -4
O=C(CSc1nc2ccccc2o1)Nc1ccc(Cl)cc1 | 5 | -2 | 19* | 0 | 7 | -4
CC(C)C[C@H]1CNC(=S)N1C[C@H]1CCCN1C[C@H](Cc1ccc(O)cc1)N1C[C@H](CC(C)C)N(CC2CCCCCC2)C1=S | . | . | . | 0 | . | .
COc1ccc(CCC(=O)Nc2ccc(S(=O)(=O)N3CCOCC3)cc2)cc1 | 8 | -1 | 20* | 8 | 8 | -9
CC(NC(=O)c1cc(-c2cccnc2)nc2ccc(Br)cc12)C1CCCO1 (stereo unspecified) | 160* | 0 | 2 | 0 | 151* | -19
Nc1cc(-c2ccncc2)c[nH]c1=O | -7 | -5 | 13* | -3 | 1 | 7
O=C(Nc1ccccc1OC(F)F)c1ccccc1 | -12 | 0 | 0 | 1 | 18 | -6
O=C(c1ccc2c(c1)OCO2)C1CCCN(C(=O)c2cnn(Cc3ccccc3)c2)C1 (stereo unspecified) | 4 | -1 | 0 | -7 | 22 | -5
CON(C)C(=O)CC(CN(Cc1ccccc1)C(=O)OC(C)(C)C)c1ccc(Cl)cc1 (stereo unspecified) | . | . | 0 | 6 | . | -9
CN(C)C(=O)c1ccc(NC(=O)CN2C(=O)NC3(CCCc4ccccc43)C2=O)cc1 (stereo unspecified) | 0 | -2 | 2 | 0 | -8 | 2
CCOc1ccc(NC(=O)/C=C/c2ccccc2)c([N+](=O)[O-])c1 | 0 | 2 | 15* | . | 4 | -5
O=C(N/N=C/c1c[nH]c2c1ccc1ccccc12)c1ccc([N+](=O)[O-])cc1 | -2 | -2 | 39* | 2 | 1 | 6
COc1ccc(OC)c(/C=N/NC(=O)c2[nH]ncc2Br)c1 | -2 | -6 | 21* | 2 | -1 | .
O=C(C=P(c1ccccc1)(c1ccccc1)c1ccccc1)c1ccccc1-c1ccccc1C(=O)C=P(c1ccccc1)(c1ccccc1)c1ccccc1 | . | . | 1 | 37 | . | 36*
Cc1ccc(C(=O)Nc2ccc(S(=O)(=O)N3CCOCC3)cc2)cc1C | -4 | -7 | 22* | 2 | -3 | -3
COc1ccc(-c2c(C#Cc3ccsc3)c3cc(-c4ccc5[nH]ccc5c4)ccc3n2C)cc1 | . | . | 11* | 9 | 12 | 17*
CCc1cccc2c(C(=O)CN3C(=O)C(=O)N(C4CCCC4)C3=O)c[nH]c12 | . | . | 23* | 7 | -2 | -3
NC(=O)COC(=O)CC(NC(N)=O)c1ccc(Cl)cc1 (stereo unspecified) | -8 | 2 | 13* | -5 | -3 | -3
CC(NC(=O)c1cc(-c2ccccn2)nc2ccc(Cl)cc12)C1CCCO1 (stereo unspecified) | 2 | -2 | -2 | -8 | -19 | -23
CC1CCCC(NC(=O)c2cccc(S(=O)(=O)N3CCOCC3)c2)C1C (stereo unspecified) | . | . | . | 1 | . | .
CC1CC(C)C(=NNC(N)=O)C(C(O)CC2CCC(=O)NC2=O)C1 (stereo unspecified) | . | . | -9 | -6 | . | 6
